# Compounds with a hit are over-represented: about 4.7% of the library has one in this group of screens.
# eIF4H FP inh – inhibitors of RNA binding by human eIF4H | Q15056 | inhibition, % at 35 µM | AID 2012 | hit rate 0.94% among 290,000 | eIF4H fluorescence polarization binding assay;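 note: calls also rest on retests at 20 µM and on dose response follow-up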
# PABP polyA inh – PABP-poly(A) binding inhibition; PABP-poly(A) RNA binding, fluorescence polarization; inhibition, % at 35 µM; hit rate 1% among 290,000; AID 2014;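 note: calls also rest on retests at 20 µM and on dose response follow-up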
# Target sequence (P11940 whole entry, looked up): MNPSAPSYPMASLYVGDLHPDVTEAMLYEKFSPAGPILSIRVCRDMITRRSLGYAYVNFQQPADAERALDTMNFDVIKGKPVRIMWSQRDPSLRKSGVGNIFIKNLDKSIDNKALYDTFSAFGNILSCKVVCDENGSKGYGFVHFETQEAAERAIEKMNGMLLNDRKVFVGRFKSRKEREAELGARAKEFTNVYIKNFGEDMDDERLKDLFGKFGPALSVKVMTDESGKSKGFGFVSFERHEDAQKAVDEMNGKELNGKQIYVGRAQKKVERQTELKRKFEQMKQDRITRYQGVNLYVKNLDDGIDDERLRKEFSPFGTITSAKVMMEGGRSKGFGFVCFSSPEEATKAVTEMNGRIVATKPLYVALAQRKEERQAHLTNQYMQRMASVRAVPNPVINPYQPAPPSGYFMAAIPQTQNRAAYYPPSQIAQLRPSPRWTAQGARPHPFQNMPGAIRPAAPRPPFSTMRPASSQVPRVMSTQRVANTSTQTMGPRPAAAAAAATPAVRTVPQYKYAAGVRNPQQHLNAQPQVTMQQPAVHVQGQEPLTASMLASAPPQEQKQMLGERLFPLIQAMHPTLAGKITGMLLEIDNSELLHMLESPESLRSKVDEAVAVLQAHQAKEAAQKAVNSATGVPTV
# ALR H2O2 inh – inhibitors of human sulfhydryl oxidase ALR; purified ALR, DTT oxidation, H2O2 HRP-luminol luminescence; inhibition, % (concentration not given with the values); hit rate 3.8% among 290,000;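 active = mean replicate inhibition above about 79%, with every replicate also reaching it, limit read from the data; inconclusive = only one of the two criteria met; inactive = mean below limit and not every replicate reaching it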
# SUMO HTRF inh – inhibitors of human SUMOylation (UBC9); P63279; HTRF SUMOylation assay, SAE1/SAE2 + UBC9, in vitro; inhibition, % at 35 µM; hit rate 0.36% among 290,000; AID 2006; in the data active = inhibition above about 50%, passing the limit was not always enough; inconclusive = no clear call, values can overlap the other calls
# Efflux pump mplx – antifungal efflux pump inhibition, Nile Red retention; S. cerevisiae Candida pump triplex; inhibition, % at 10 µM; hit rate 0.44% among 330,000; AID 485275;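 active = plate passing quality check with inhibition over a set limit, or well fluorescence over plate mean plus 4 SD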;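 note: Nile Red retained in pooled yeast measured as flow cytometry median fluorescence; 0% = buffer negative control and 100% = Enniatin B positive control; higher means more Nile Red kept so more efflux inhibition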
# PABP1 MLLE inh – blocks PAM2 peptide binding to the PABP1 MLLE domain. P11940. GST-MLLE / FITC-PAM2 fluorescence polarization. inhibition, % at 20 µM. hit rate 0.36% among 360,000; in the data active = inhibition above about 35%, passing the limit was not always enough;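 note: plate controls were DMSO wells with GST-MLLE for no effect and wells lacking GST-MLLE protein for full effect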
# * = called active by the depositor; u = inconclusive; x = not tested or not shown; + = active, no number; ! = a repeat was not active. Unless noted, the rule behind the calls is not given here.
SMILES,eIF4H FP inh,PABP polyA inh,ALR H2O2 inh,SUMO HTRF inh,Efflux pump mplx,PABP1 MLLE inh
CCn1c(SCC(=O)c2ccccc2)nnc1-c1ccoc1C,-6,7,84*,-5,0,4
COc1ccc(NC(=O)CSCc2ccccc2C)cc1,4,71,84*,-10,0,13
COc1ccc(N2CCN(C(=O)c3ccccc3N(C)S(=O)(=O)c3ccc(C)cc3)CC2)cc1,-9,-1,61,-5,0,-3
COc1ccc(NC(=O)CSc2c3c(nc4ccccc24)CCCC3)c(OC)c1,-2,-18,100*,-2,0,27
CCN(C(=O)CSc1nc(-c2ccccc2)c(-c2ccccc2)[nH]1)C1CCS(=O)(=O)C1 (stereo not given),1,0,99*,-2,0,-73
CC1(C)Cc2cccc(Oc3cc(NN4CCCCC4)c([N+](=O)[O-])cc3[N+](=O)[O-])c2O1,-5,4,3,3,0,16
O=C1c2ccccc2C(=O)N1CCCCc1cn(C[C@H]2CC[C@@H]([C@@H]3CC[C@H](Cn4cc(CCCCN5C(=O)c6ccccc6C5=O)nn4)O3)O2)nn1,x,x,1,x,0,-6
COc1ccc(Cc2nnc(NC(=O)C3CCCO3)s2)cc1 (stereo not given),7,4,-3,6,0,20
CCCC(=O)N1CCc2cc(-c3nc(N)sc3C)ccc21,-5,12,98*,13,0,-112
COc1cccc(CN2CCC(n3nccc3NC(=O)CCOc3ccccc3)CC2)c1O,2,8,94*,0,1,-22
CC1(C(=O)NS(=O)(=O)c2cccc(F)c2)CCN1C(=O)c1cccc(F)c1 (stereo not given),x,x,x,x,x,2
S=c1[nH]nc(-c2ccc(Cl)cc2)n1-c1ccc(Cl)cc1,-7,-8,82*,5,0,-29
Cc1nc2ccc(NC(=O)c3ccco3)cc2nc1C,-2,-3,99*,18,0,2
COc1ccc(/C=C(/C#N)C(=O)Nc2ccc(O)cc2)cc1C(=O)O,-5,0,99*,5,0,33
COCCCn1c(-c2ccco2)nc2ccccc2c1=O,4,6,-19,20,0,1
Cc1ccc(-c2csc(NC(=O)CCNC(=O)c3ccccc3Cl)n2)cc1,6,2,11,-9,0,-2
S=c1nc(-c2ccccc2)n(Cc2cccnc2)c2c1CCCC2,-2,12,94*,12,0,x
N#CCCN(C(=O)COC(=O)C1CCN(S(=O)(=O)c2ccccc2C(F)(F)F)CC1)c1ccccc1,x,x,x,x,x,-15
O=C(CCCN1C(=O)CCC1=O)Nc1ccccc1F,8,-4,-3,-14,0,34*
COc1cc(C(=O)NNC2=NC(C)(C)Cc3cc(C)c(C)cc32)cc(OC)c1OC,-4,-10,1,8,0,-12
O=C1NC(=O)C(CC(=O)N(Cc2cccs2)C2(C(=O)NC3CCCCC3)CCCCC2)N1 (stereo not given),+,52*,0,3,0,7
CCOC(=O)N/N=C/c1ccc(OC)c(O)c1,7,6,94*,8,0,-9
Nc1nc2ncc(C(=O)c3cc(F)ccc3O)cc2s1,-10,-5,-3,-3,0,-15
CCCC(=O)Nc1nc(-c2ccc(OC)cc2)cs1,-11,-5,2,12,0,8
O=C(CSc1nnc(C2COc3ccccc3O2)o1)N1CCCC1 (stereo not given),6,6,1,9,0,39*
SMILES,eIF4H FP inh,PABP polyA inh,ALR H2O2 inh,SUMO HTRF inh,Efflux pump mplx,PABP1 MLLE inh
COc1ccc(N=Cc2nc(-c3ccco3)oc2O)cc1,5,6,92*,-38,0,6
CCc1ccc(NC(=S)NC2CCN(Cc3ccccc3)CC2)cc1,11,3,96*,-21,0,-39
NS(=O)(=O)c1ccc(NC(=S)Nc2ccc(S(=O)(=O)N3CCCC3)cc2)cc1,11,1,12,0,0,43*
Cc1ccc(CS(=O)Cc2ccc(C(=O)N3CCN(c4ccc(F)cc4)CC3)o2)cc1 (stereo not given),-15,-2,39,16,0,-3
COc1ccc(N2C(=O)CC(Nc3ccc(N4CCOCC4)cc3)C2=O)c(OC)c1 (stereo not given),4,-5,98*,-1,0,18
NC(=S)NNc1ccc(Cl)c(Cl)c1,-1,-1,x,8,0,-23
CC(=O)Nc1ccc(NC(=O)Cn2c(-c3ccc(F)cc3)cnc2SCC(=O)Nc2c(C)cccc2C)cc1,-4,-5,4,51*,0,35
O=C1c2ccccc2N[C@@H]2C=CC[C@@H]2N1O,x,x,x,x,0,9
Cc1ccc(N2C(=O)c3ccc(C(=O)O)cc3C2=O)cc1C,2,13,95*,16,0,4
CCCOc1ccc(/C=C2/C(=O)ON=C2C)cc1OCC,-9,2,30,9,0,21
O=C(c1ccc2c(c1)CCC2)N1CCN(Cc2ccccc2)CC1,x,x,x,x,x,12
COC(=O)CCCC1=CC2=CC(=O)C(C)(OC(=O)CCc3ccccc3)C(=O)C2=CO1 (stereo not given),u,u,-8,23,0,-24
Cc1ccc2c3c(cccc13)-c1ccccc1C2=O,90*,9.9*,x,9,1,48*
CC(=O)Nc1c(Nc2ccccc2)c2ccccc2oc1=O,-7,0,3,6,0,47*
CC(C)=CCc1c(O)cc2oc3c(CC=C(C)C)c(O)c(O)c(CC=C(C)C)c3c(=O)c2c1O,58*,21,-14,50*,0,-47
CC(C)(CO)NC(=O)c1ccc2nc(Cc3cccc(Cl)c3)oc2c1,-4,-3,x,-2,0,4
NC(=O)COC(=O)c1ccc2noc(-c3ccccc3)c2c1,9,14,x,7,0,6
OC(CCN1CC2CCC(CC2)C1)(Cc1ccccc1)c1ccco1 (stereo not given),x,x,x,x,x,6
CC(/C=N/N1C(=O)CSC1=S)=C\c1ccccc1,-13,-6,33,10,0,35
CCOc1cc(CNc2cccc3[nH]c(C)nc23)ccc1OC,-3,-2,98*,-5,0,3
Cc1cccc(OCC(=O)NCc2nc(-c3ccccc3)no2)c1,-4,2,7,15,0,-7
Cc1c(CCC(=O)NCCC(=O)O)c(=O)oc2c(C)c3oc4c(c3cc12)CCCC4,-6,17,98*,30,0,-4
CC1(CCC(=O)N2CCCC(Nc3ccc(F)cc3)C2)CC1 (stereo not given),2,18,98*,2,0,1
COc1ccc(S(=O)(=O)Nc2ccc(O)c3ccccc23)cc1,1,18,89*,71,0,38*
COC(=O)c1cccc(CC2(C)C(=O)Nc3ccc(OC(F)(F)F)cc32)c1 (stereo not given),x,x,x,x,x,2
CC(C)(C)S(=O)(=O)N1C[C@@H]2C(=CC[C@H]3C(=O)N(c4ccccc4)C(=O)[C@@H]23)[C@@H]1CCO,x,x,x,x,x,-8
CCn1c(CNC(=O)Cc2ccc(OC)cc2)nnc1SCC(=O)c1ccc(Br)cc1,-9,10,-9,12,0,4
NC(=O)N1c2ccccc2CC(=O)c2ccccc21,71*!,21*!,x,9,0,61*
